Test results published in PubChem BioAssay AID1159580 (chemical genetic matrix, 2015).
“And” between values parts separate entries of the source, which are not always exact repeats. Equal values may be shown once. In all, about 5,500 compounds went through this assay and about 2,000 (36%) were called active. Roughly 18% stayed inconclusive and do not appear here. Cut-off read from the data, not from the text of the source: active = normalized growth mostly below about 0.91 (no sharp cut-off); inconclusive = no clear call, values can overlap the other calls; inactive = mostly above about 0.92. This is one part of the list.

Assay: chemical genetic growth profiling, strain panel (AID 1159580);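 note: tested at 20 µM; growth read once vehicle control cultures reached saturation at 30 °C; 1 = growth at the plate median or of vehicle wells; lower values mean less growth of the strain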
Details: S. cerevisiae deletion strains, growth OD

Measured: normalized growth

O=c1[nH]oc2c1CCNC2
inactive: locus YAL013W, strain DEP1, active compounds read low 1 and 1.01 | locus YAL021C, strain ccr4, active compounds read low 1.01 | locus YAL026C, strain drs2, active compounds read low 1.01 | locus YAL030W, strain snc1, active compounds read low 0.998 | locus YAL040C, strain CLN3, active compounds read low 0.99 | locus YBL061C, strain skt5, active compounds read low 1 | locus YBR009C, strain hhf1, active compounds read low 0.987 | locus YBR021W, strain FUR4, active compounds read low 1.01 | locus YBR023C, strain chs3, active compounds read low 0.998 | locus YBR171W, strain sec66, active compounds read low 0.985 | locus YBR229C, strain ROT2, active compounds read low 1 | locus YBR231C, strain swc5, active compounds read low 0.976 | locus YBR279W, strain paf1, active compounds read low 1.01 | locus YCL011C, strain gbp2, active compounds read low 1.01 | locus YCL016C, strain dcc1, active compounds read low 1 | locus YCL029C, strain bik1, active compounds read low 0.97 | locus YCL061C, strain MRC1 (second series), active compounds read low 1 | locus YCL069W, strain vba3, active compounds read low 1 | locus YCR088W, strain abp1, active compounds read low 0.999 | locus YDL005C, strain med2, active compounds read low 1 | locus YDL035C, strain GPR1, active compounds read low 0.999 | locus YDL040C, strain nat1, active compounds read low 0.992 | locus YDL074C, strain BRE1, active compounds read low 1.04 | locus YDL101C, strain DUN1, active compounds read low 1.01 | locus YDL134C, strain PPH21, active compounds read low 1.01 | locus YDL185W, strain tfp1, active compounds read low 0.964 | locus YDL192W, strain arf1, active compounds read low 0.976 | locus YDR001C, strain nth1, active compounds read low 0.996 | locus YDR069C, strain doa4, active compounds read low 0.993 | locus YDR101C, strain arx1, active compounds read low 0.997 | locus YDR137W, strain rgp1, active compounds read low 1.02 | locus YDR150W, strain NUM1, active compounds read low 0.996 and 0.999 | locus YDR159W, strain sac3, active compounds read low 0.973 | locus YDR162C, strain NBP2, active compounds read low 1.02 | locus YDR195W, strain ref2 0.947 | locus YDR297W, strain sur2, active compounds read low 1.01 | locus YDR318W, strain mcm21, active compounds read low 0.966 | locus YDR334W, strain swr1, active compounds read low 1 | locus YDR335W, strain msn5, active compounds read low 1 | locus YDR363W, strain ESC2, active compounds read low 1.01 | locus YDR388W, active compounds read low 0.986 | locus YDR392W, strain spt3, active compounds read low 1.01 | locus YDR502C, strain sam2, active compounds read low 1 | locus YEL003W, strain gim4, active compounds read low 0.998 | locus YEL037C, strain rad23, active compounds read low 0.999 | locus YEL061C, strain CIN8 (second series), active compounds read low 0.998 | locus YEL061C, strain CIN8, active compounds read low 0.999 | locus YER002W, strain NOP16, active compounds read low 1 | locus YER015W, strain faa2, active compounds read low 1.01 | locus YER016W, strain bim1, active compounds read low 1 | locus YER110C, active compounds read low 0.967 | locus YER111C, strain swi4, active compounds read low 0.994 | locus YER155C, strain BEM2 (second series), active compounds read low 0.978 | locus YER155C, strain BEM2, active compounds read low 0.998 | locus YER167W, strain BCK2, active compounds read low 0.973 | locus YFR010W, strain ubp6, active compounds read low 1.01 | locus YGL078C, strain dbp3, active compounds read low 0.994 | locus YGL086W, strain mad1, active compounds read low 0.963 | locus YGL167C, strain pmr1, active compounds read low 0.999 | locus YGL173C, strain kem1, active compounds read low 1.01 | locus YGL227W, strain vid30, active compounds read low 0.994 | locus YGL240W, strain doc1, active compounds read low 0.988 | locus YGL248W, strain PDE1, active compounds read low 1 | locus YGL253W, strain hxk2, active compounds read low 1.02 | locus YGR078C, strain PAC10, active compounds read low 1.03 and 0.994 | locus YGR135W, strain pre9, active compounds read low 1.01 | locus YGR229C, strain SMI1, active compounds read low 1.03 | locus YGR252W, strain gcn5, active compounds read low 0.97 | locus YHR013C, strain ard1, active compounds read low 0.998 | locus YHR027C, strain rpn1, active compounds read low 1.01 | locus YHR030C, strain SLT2, active compounds read low 0.992 and 1.01 | locus YHR079C, strain IRE1 (second series), active compounds read low 1 | locus YHR079C, strain IRE1, active compounds read low 1.03 | locus YHR094C, strain hxt1, active compounds read low 0.973 | locus YHR129C, strain ARP1, active compounds read low 1 | locus YHR142W, strain chs7, active compounds read low 1.03 | locus YHR200W, strain rpn10, active compounds read low 0.975 | locus YIL066C, strain RNR3, active compounds read low 1.01 | locus YIL073C, strain SPO22, active compounds read low 0.902 | locus YIL125W, strain kgd1, active compounds read low 0.987 | locus YIR030C, strain dcg1, active compounds read low 0.982 | locus YJL092W, strain hpr5, active compounds read low 0.998 | locus YJL095W, strain BCK1 (second series), active compounds read low 0.999 | locus YJL095W, strain BCK1, active compounds read low 1.06 and 1.02 | locus YJL115W, strain asf1, active compounds read low 1.01 | locus YJL129C, strain trk1, active compounds read low 1 | locus YJL134W, strain LCB3, active compounds read low 0.994 | locus YJL154C, strain vps35, active compounds read low 0.995 | locus YJL164C, strain tpk1, active compounds read low 1 | locus YJL166W, strain qcr8, active compounds read low 0.965 | locus YJL168C, strain set2, active compounds read low 0.988 | locus YJL187C, strain SWE1 (second series), active compounds read low 1.02 | locus YJR043C, strain POL32, active compounds read low 0.987 | locus YJR066W, strain TOR1, active compounds read low 0.921 | locus YJR075W, strain HOC1, active compounds read low 1.08
